The list is not random: actives were taken first. Their share in the collection is about 10%.
JMJD2A Tudor inh = qHTS Assay for Inhibitors of JMJD2A-Tudor Domain; Lysine-specific demethylase 4A (Homo sapiens), O75164; AlphaScreen JMJD2A-Tudor / H3K4me3 peptide binding; Potency, µM (titrated, usually from 114 µM), actives largely listed as inhibitors; 4.4% of 390,000 active; AID 504339, 2011; further: nearly all actives have a fitted effect of over 50% in size
GLS inh = qHTS for Inhibitors of Glutaminase (GLS) | Glutaminase kidney isoform, mitochondrial (Homo sapiens), O94925 | GLS enzymatic activity, qHTS titration | Potency, µM (series often up to 45.5 µM), actives largely listed as inhibitors | 0.21% of 410,000 active
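Glutamate formation by hKGA was monitored fluorometrically using coupled glutamate oxidase, HRP and Amplex Red. Substrate was added as 1 mM L-glutamine solution; incubation was 30 min at RT after an initial read.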
HP1b binding inh = HTS for Inhibitors of HP1-beta Chromodomain Interactions with Methylated Histone Tails | Potency, µM (top dose mostly 114 µM), actives largely listed as inhibitors | Chromobox protein homolog 1 (Homo sapiens), P83916 | AlphaScreen HP1-beta / biotin-H3K9me3 peptide binding | 0.56% of 390,000 active; further: nearly all actives have a fitted effect of over 70% in size
Target sequence (P83916 whole entry, looked up): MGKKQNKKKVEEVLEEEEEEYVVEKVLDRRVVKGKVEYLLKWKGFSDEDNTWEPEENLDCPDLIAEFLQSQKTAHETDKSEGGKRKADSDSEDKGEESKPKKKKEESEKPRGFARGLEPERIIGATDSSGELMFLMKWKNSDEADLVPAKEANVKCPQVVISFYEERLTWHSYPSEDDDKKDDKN
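Compound inhibition of the preformed complex between 50 nM HP1-beta and 50 nM biotinylated H3K9me3 peptide was read by AlphaScreen. Buffer was PBS pH 7.4 with 0.01% Tween-20. Incubations ran 30 min at room temperature, with 10 ug/mL donor/acceptor beads.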
BAZ2B block = qHTS Assay for Inhibitors of BAZ2B; Bromodomain adjacent to zinc finger domain protein 2B (Homo sapiens), Q9UIF8; AlphaScreen BAZ2B-H3K14Ac peptide displacement; Potency, µM (titrated, usually from 114 µM), most hits filed as inhibitors; 4.4% of 360,000 active; AID 504333, 2011; further: nearly all actives have a fitted effect of over 60% in size
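In this displacement format the biotinylated H3(5-23) peptide acetylated at Lys14 serves as ligand at 50 nM, with BAZ2B at 50 nM in PBS pH 7.4 containing 0.01% Tween-20. Donor and acceptor beads are 10 ug/mL final.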
G9a block = qHTS Assay for Inhibitors of Histone Lysine Methyltransferase G9a. AID 504332, 2011. 8.8% of 350,000 active. G9a H3K9 monomethylation, AlphaScreen, 2 h. Histone-lysine N-methyltransferase EHMT2 (Homo sapiens), Q96KQ7. Potency, µM (highest dose often 102 µM), most hits filed as inhibitors; further: nearly all actives have a fitted effect of over 75% in size
Target sequence (Q96KQ7 913-1193 limits assumed): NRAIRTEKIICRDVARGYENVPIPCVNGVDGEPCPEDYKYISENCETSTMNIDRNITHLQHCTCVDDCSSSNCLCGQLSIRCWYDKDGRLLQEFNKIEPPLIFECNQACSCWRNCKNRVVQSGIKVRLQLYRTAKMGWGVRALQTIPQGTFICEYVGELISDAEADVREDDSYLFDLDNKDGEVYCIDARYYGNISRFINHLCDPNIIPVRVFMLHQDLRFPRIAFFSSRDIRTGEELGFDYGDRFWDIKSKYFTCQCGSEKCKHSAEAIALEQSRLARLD
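Enzyme 20 nM + cpd, 15 min RT; add b-H3K9 pep 500 nM / SAM 20 uM; 2 h RT; anti-H3K9me1 Ab 0.5 ug/mL + SA donor / anti-rabbit acceptor beads 20 ug/mL each, 10 min; AlphaScreen read.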
A number is an active result; i = inactive; ? = inconclusive; nt = not tested or not shown; [ ] = another dose, or the depositor's remark. The call rests on the fitted dose curve; in most records, active means well fitted curve in the direction sought with a large enough effect; inconclusive means small, poorly fitted or top-dose-only effect, or another doubt; inactive means no such curve, though single readings can be large; an effect the other way counts as inactive or inconclusive.

SMILES | JMJD2A Tudor inh | GLS inh | HP1b binding inh | BAZ2B block | G9a block
Cc1ccc(-n2c(SCC(N)=O)nnc2-c2cccnc2)c(C)c1 | i | i | i | i | i
CC(=Cc1ccccc1)C=C1SC(=S)N(CCCC(=O)Nc2ccc(C(=O)O)c(O)c2)C1=O | nt | i | nt | nt | nt
O=C(CSc1ccc2nnc(-c3ccncc3)n2n1)Nc1ccc2c(c1)OCCO2 | i | i | i | i | i
O=C(/C=C\c1ccccc1OC(=O)c1ccccc1F)c1cc2ccccc2o1 | i | i | i | i | 45µM
Cc1cccc(NC(=O)CNC(=O)CNC(=O)Cc2ccccc2)c1 | i | i | i | i | i
COc1ccccc1CC(=O)Nc1ccc(C(=O)N2CCCCC2)cc1 | i | i | i | i | i
CCC1CCCCN1C(=O)CCS(=O)(=O)c1cc2c(cc1C)NC(=O)CO2 (stereo not given) | ? | i | ? | ? | 8.9µM
O=C(NCc1ccccc1)c1ncn(Cc2ccccc2)c1C(=O)NCc1ccccc1 | i | i | i | i | i[2.33 µM]
Cc1ccccc1-n1c(C)cc(/C=C2/C(=N)N3C(c4ccccc4)=CSC3=NC2=O)c1C | i | i | i | i | ?
COc1cc(Cl)c(C)cc1NC(=O)c1cc2c(s1)-c1c(C)cccc1OC2 | i | i | i | i | i
COc1ccc(C(CNC(=O)Cn2c(=O)oc3ccccc32)N(C)C)cc1 (stereo not given) | i | i | i | i | 8.9µM
COc1ccc(C(=O)NCC(=O)OCC(=O)c2cc(OC)c(OC)c(OC)c2)cc1OC | i | i | i | i | 50.1µM
COC(=O)c1ccccc1NC(=O)CSc1ncccn1 | i | i | i | i | i
CCCOc1cccc(C2C(C(=O)c3ccco3)=C(O)C(=O)N2c2nnc(C)s2)c1 (stereo not given) | i | i | i | i | ?
CCCC(C)c1nnc(NC(=O)CN2C(=O)c3ccccc3C2=O)s1 (stereo not given) | i | i | i | ? | 7.9µM
COc1ccc(S(=O)(=O)Nc2ccc3oc4c(c3c2)CCCC4)cc1 | i | i | i | i | i
CSc1nc(SCCO)c2sc3nc(-c4ccco4)c4c(c3c2n1)CC(C)(C)OC4 | ? | ? | i | 32µM | ?
CCSS(=O)(=O)c1cccc2cccnc12 | 1.1µM | 10µM | ? | 22µM | 0.45µM
O=C(O)CCc1ccc(S(=O)(=O)Nc2cc(C(F)(F)F)ccc2N2CCCC2)cc1 | ? | i | i | 79µM | 28µM
C=CCNc1nc(C(=O)OCC(=O)Nc2c(Cl)cccc2C(F)(F)F)cs1 | 35.5µM | i | i | ? | ?
CN(C)c1ccc(N2C(=NC(=O)COc3ccccc3)SC3CS(=O)(=O)CC32)cc1 (stereo not given) | ? | i | i | ? | 50µM
COC(=O)[C@@]1(Cc2ccc(F)cc2)[C@H]2c3cc(C(=O)N(C)C)n(CCF)c3C[C@H]2CN1C(=O)c1ccccc1 | nt | i | nt | nt | nt
CCCCN(C(=O)c1ccc([N+](=O)[O-])o1)c1c(N)n(CC(C)C)c(=O)[nH]c1=O | i | i | i | i | 28.2µM
COc1ccc(-c2nc(-c3cccc(C)c3)nc(Cl)c2C#N)cc1 | nt | nt | nt | i | 50.1µM
Cc1ccc(C(=O)OCC(=O)NCc2ccco2)s1 | 35.5µM | i | i | i | 79.4µM
SMILES | JMJD2A Tudor inh | GLS inh | HP1b binding inh | BAZ2B block | G9a block
CCC1CN(C(=O)N2CCC(C(=O)NCCc3ccccc3C)CC2)c2ccccc2O1 (stereo not given) | i | i | i | 79.4µM | ?
COc1cc(OC)c(C(=O)OCC(=O)NCCc2ccccc2)cc1OC | i | i | i | i | i
O=C(/C=C/c1ccc(Cl)c(Cl)c1)n1cccn1 | i | i | i | i | i[12.7 µM]
CN1CCN(C(=S)NC(=O)/C=C/c2ccccc2)CC1 | i | i | i | i | 50µM
CCOC(=O)N1CCC(N2Cc3cccc(C(=O)Nc4cc(F)ccc4F)c3C2=O)CC1 | i | i | i | i | i
CCCC(=O)NC(c1ccc(Cl)cc1Cl)c1ccc2cccnc2c1O (stereo not given) | i | i | i | i | i
COc1ccc(-c2noc(CCC(=O)NCC3CCN(Cc4cccc(C)c4)CC3)n2)cc1 | i[11.4 µM] | i | i | i | i[12.7 µM]
CCOC(=O)Nc1ccc2c(CN3CCC(C(=O)OC)CC3)cc(=O)oc2c1 | i | i | i | i | i
NC(=O)NCCC1=CCCCC1 | i | i | i | i | i

Screening results (PubChem)
